Screens from PubChem.
CendR NRP1 mod: modulators of CendR peptide binding to NRP-1, primary screen, biochemical, fluorescence polarization, uHTS. inhibition, % at 25 µM. FAM-RPARPAR peptide binding to NRP-1. actives 0.85% (n = 360,000). Neuropilin-1 (Homo sapiens), O14786;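 active = inhibition or corrected inhibition above about 18%, plus a signal ratio from 0.5 to 1.5, limit read from the data, passing the limit was not always enough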
ADAM17 inh: ADAM17 inhibitors, primary screen, biochemical, QFRET; Disintegrin and metalloproteinase domain-containing protein 17 (Homo sapiens), P78536; recombinant ADAM17, EDANS/DABCYL FRET peptide cleavage; inhibition, % at 6.95 µM; actives 0.83% (n = 370,000);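 active = inhibition above the mean of compounds lying between control limits plus 3 SD, set per campaign, cut at about 8.5% in these data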;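 also: 0% = DMSO-only wells as the low control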
ADAM10 inh: human ADAM10 inhibitors, primary screen, biochemical, QFRET, HTS; inhibition, % at 7 µM; AID 720582, 2013; recombinant ADAM10, EDANS/DABCYL FRET peptide cleavage, 3 h; actives 0.62% (n = 370,000);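 active = inhibition above a per-campaign cutoff equal to the mean of compounds falling between control-based bounds plus 3 SD, cut at about 20% in these data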;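 also: 0% = DMSO wells while the 100% control is not disclosed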
A3G deaminase: APOBEC3G DNA deaminase inhibitors, primary screen, biochemical, fluorescence, single-stranded DNA substrate, uHTS. DNA dC->dU-editing enzyme APOBEC-3G (Homo sapiens), Q9HC16. recombinant A3G, ssDNA deamination FAM/TAMRA fluorescence. inhibition, % at 20 µM. actives 0.28% (n = 330,000);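 active = inhibition of at least 40% at 20 µM, with no more than 30% in the related APOBEC3A deaminase screen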;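 also: plate controls were DMSO wells with A3G for no effect and wells lacking A3G enzyme for full effect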
A3A deaminase: APOBEC3A ssDNA deaminase inhibitors, primary screen, selectivity assay for APOBEC3G inhibitor project, biochemical, FAM/TAMRA oligo cleavage fluorescence; recombinant A3A, FAM/TAMRA ssDNA deamination fluorescence; inhibition, % at 20 µM; actives 0.41% (n = 330,000); AID 493011, 2011; DNA dC->dU-editing enzyme APOBEC-3A (Homo sapiens), P31941;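 active = at least 40% inhibition at 20 µM here, with at most 30% in a related deaminase screen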;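 also: plate controls were A3A with DMSO for no effect and wells lacking A3A enzyme for full effect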
A3G conf: APOBEC3G deaminase inhibitor retest, confirmation, biochemical, fluorescence, single-stranded DNA substrate, single concentration; actives 72% (n = 890); shares compounds with A3G deaminase; inhibition, % at 20 µM; recombinant A3G ssDNA deaminase, UDG/FAM-TAMRA fluorescence;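 active = inhibition reaching a set limit in any replicate at 20 µM, the limit being 80% of the first screen's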
UDG A3G counter: E. coli UDG inhibitors, confirmation, counter-screen for APOBEC3G inhibitor project, biochemical, single concentration, fluorescence, FAM/TAMRA oligo; shares compounds with A3G deaminase; UDG counterscreen; inhibition, % at 20 µM; 710 tested, under 10 active;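 active = compounds giving 40% or more inhibition at 20 µM in any one of the three replicates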;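 also: plate controls were DMSO wells with UDG and oligo for no effect and DMSO wells lacking both for full effect; inhibitors lower the FAM signal released by uracil excision and alkaline cleavage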
Target sequence (P12295 whole entry, looked up): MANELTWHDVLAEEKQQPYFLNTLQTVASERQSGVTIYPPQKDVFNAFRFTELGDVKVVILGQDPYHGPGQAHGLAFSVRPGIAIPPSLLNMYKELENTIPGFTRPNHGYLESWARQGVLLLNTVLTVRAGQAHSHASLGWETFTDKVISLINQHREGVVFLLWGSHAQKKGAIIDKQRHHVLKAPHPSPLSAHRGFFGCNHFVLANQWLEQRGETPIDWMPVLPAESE
* hit, by the source's call; · = not tested or not shown. Rows were chosen to be rich in hits. Some 2.4% of all compounds tested hit in one or more screens of this group.

SMILES | CendR NRP1 mod | ADAM17 inh | ADAM10 inh | A3G deaminase | A3A deaminase | A3G conf | UDG A3G counter
COC(=O)[C@]12C[C@H](CC(=O)N3CCN(C(=O)C4CC4)CC3)C(=O)N(Cc3ccc(Cl)cc3Cl)C1=C[C@H](C(C)C)O[C@@H]2C1CC1 | · | 0.7 | 9.6 | · | · | · | ·
COC(=O)C1CN(Cc2ccc(OC)cc2)CCS(=O)(=O)N1Cc1ccc(Cl)cc1 (stereo not given) | · | -2.2 | -5.7 | · | · | · | ·
CCN(CC)C(=O)c1sc2nc(N3CCOCC3)c3c(c2c1N)CCCC3 | 12.9 | -54.6 | -167.1 | 49.4* | 0.2 | 23.5 | ·
CC(=O)C(Sc1nn(C)c(=S)s1)C(=O)Nc1ccccc1 (stereo not given) | -10.6 | -4.2 | 0.6 | 56.6* | 2.3 | 40.3* | -4.7
CCO/N=C/C1=C(O)C(C(=O)OC)C(C)(C)CC1=O (stereo not given) | -1.7 | -1.3 | 1.1 | -11.8 | 1.3 | · | ·
COC(=O)CSc1n[nH]c(=S)s1 | 3.2 | 0.7 | -2.8 | 49.9* | -2.1 | 64.9* | 1.6
Cc1cccc(C)c1OCc1n[nH]c(=S)n1N | 10.0 | 6.1 | 4.6 | 40.3* | 3.2 | 54.5* | -3.1
O=C(CN1CCN(c2ccc(O)cc2)CC1)Nc1ccc(SC(F)F)cc1 | -7.1 | 0.4 | -1.9 | 42.8* | 2.9 | 6.5 | ·
